The target of the experiment is Metabotropic glutamate receptor 3 (Rattus norvegicus) (UniProt P31422). Briefly: PubChem AID 623888. The conditions noted are these: HEK/GIRK rat mGlu3, thallium flux fluorescence, Schild, at 30 µM; % glutamate max: glutamate max response with compound, stronger effect = lower value; glutamate response, % max: at 100 µM (top of the series), compound 30 µM.

The values below come from PubChem BioAssay AID623888 (Vanderbilt Specialized Chemistry Center, 2012).

Metabotropic glutamate receptor 3 (Rattus norvegicus), sequence (P31422 whole entry, looked up): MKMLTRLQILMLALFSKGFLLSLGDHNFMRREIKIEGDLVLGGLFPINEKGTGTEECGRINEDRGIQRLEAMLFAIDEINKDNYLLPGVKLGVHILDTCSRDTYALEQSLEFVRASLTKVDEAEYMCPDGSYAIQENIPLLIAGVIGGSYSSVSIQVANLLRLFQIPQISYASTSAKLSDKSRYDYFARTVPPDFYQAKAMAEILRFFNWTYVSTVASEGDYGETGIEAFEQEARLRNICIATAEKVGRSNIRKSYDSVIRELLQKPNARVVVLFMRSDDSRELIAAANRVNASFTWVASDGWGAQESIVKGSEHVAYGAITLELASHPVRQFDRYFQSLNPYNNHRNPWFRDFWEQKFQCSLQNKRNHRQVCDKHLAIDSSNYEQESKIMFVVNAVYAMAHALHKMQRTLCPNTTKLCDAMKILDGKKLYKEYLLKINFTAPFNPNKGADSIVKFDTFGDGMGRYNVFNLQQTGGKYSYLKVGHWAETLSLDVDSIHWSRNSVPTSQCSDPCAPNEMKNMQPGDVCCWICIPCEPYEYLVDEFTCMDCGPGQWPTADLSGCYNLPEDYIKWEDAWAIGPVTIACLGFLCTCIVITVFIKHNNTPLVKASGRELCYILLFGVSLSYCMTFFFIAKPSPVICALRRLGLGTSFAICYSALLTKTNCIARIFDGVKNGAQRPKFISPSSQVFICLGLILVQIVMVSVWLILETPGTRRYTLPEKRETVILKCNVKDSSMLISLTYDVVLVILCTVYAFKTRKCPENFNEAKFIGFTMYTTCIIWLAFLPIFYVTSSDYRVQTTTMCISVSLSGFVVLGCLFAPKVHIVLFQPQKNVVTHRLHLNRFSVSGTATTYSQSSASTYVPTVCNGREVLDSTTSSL

`COc1ccc(C#Cc2ccc(C(=O)N3CCC[C@@H](CO)C3)cc2)cc1`: the % glutamate max was 1.37% and the glutamate response, % max was 2.62.
